The record followed here is PubChem BioAssay (NCI).

The structures appear in SMILES notation. About 83,000 compounds went through this panel and 20% of them were active in at least one assay; those are over-represented in the sample as a whole.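 96-well plates, one dose, 48 hours. Percent growth reported; active if below 10.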 Values without a mark were called inactive. Calls of active or inactive are those of the source.

This assay relates to HL-60(TB) leukemia. Description: NCI-60 one-dose screen, 48 h (100 = growth as untreated, 0 = no growth, -100 = all killed). The note with it: 10 µM unless noted.
`Cc1ccc(Nc2ncnc3c2c(C)nn3-c2ccc([N+](=O)[O-])cc2)cc1`: the growth is 96.7%. For `O=C(NNc1nc2cc(F)c(F)cc2n2c(CN3CC4CNCC4C3)ccc12)c1ncccn1` (centres undefined), the growth is -30.7% (active). On to `NNC(=O)c1sc2nc(-c3cnccn3)cc(-c3cccs3)c2c1N`, for which the growth was 105%. On to `C#C[C@]1(O)CC[C@H]2[C@@H]3CC=C4c5sc(-c6ccc(F)cn6)nc5CC[C@]4(C)[C@H]3CC[C@@]21C`, for which the growth is 8.65% (active). On to `CCNC(=NCCCN(C)C)N/C(N)=N/c1nc2ccccc2s1`, for which the growth is 90.9%. On to `COc1c(N2CC3CCCNC3C2)c(F)cc2c(=O)c(C(=O)N/N=C/c3ccc4c(c3)OCO4)cn(C3CC3)c12` (centres undefined), for which the growth was 75.8%. For `COc1ccc(C(C)=C(c2ccc(OCCN3CCCCCC3)cc2)c2ccc(OCCN3CCCCCC3)cc2)cc1` the value was -46.9% (active).

In the case of `NC(=S)N/N=C(/C=C/c1cn(-c2ccccc2)nc1-c1ccc(Cl)cc1)c1cc2ccccc2oc1=O`, the growth is 43.9%. As for `CCn1c2ccc(/C=N/OCCCN(C)C)cc2c2cc(/C=N/OCCCN(C)C)ccc21`, the growth was -36.9% (active). As for `C=C(C=O)[C@@H]1CC[C@]2(C)[C@H](CC=C3[C@H]4[C@@H](C)[C@H](C)CC[C@]4(C(=O)OC)CC[C@]32C)[C@@]1(C)CCC#N`, the figure is -25.2% (active). `CCN(CC)c1ccc2cc(C(=O)NCCOCCOCCOCCn3cc(CCC(=O)Nc4ccc(C(=O)c5ccc(NC(=O)OC(C)(C)C)cc5)cc4)nn3)c(=O)oc2c1`: the growth is 37%. As for `C#C[C@]1(O)CC[C@H]2[C@@H]3CC=C4c5sc(Nc6ccc(Cl)cn6)nc5CC[C@]4(C)[C@H]3CC[C@@]21C`, the figure is 6.4% (active); as for `O=C1Nc2ccccc2/C1=N\c1nnc(-c2ccccc2)o1`, 99.6%. Turning to `CCCC(=O)NC(c1cccnc1)c1cc(C)c2cccnc2c1O` (centres undefined), the growth was 1.38% (active).

As to `O=S(=O)(Nc1ccc(I)cc1Cl)c1ccc(-c2cnc(C3CC3)o2)cc1`, the growth was 9.69% (active). On to `CCCCCCN1C=C/C(=C\C(=O)n2ccc3ccccc32)c2ccccc21`, for which the growth is 24.7%. As for `NS(=O)(=O)c1ccc(Nc2nc(Nc3ccccc3)nc(N3N=C(c4ccc(Cl)cc4)CC3c3ccc(Cl)cc3)n2)cc1` (centres undefined), the figure is 25.6%; as for `O=C(/C=C/c1cccc(O)c1)c1ccc(O)cc1`, 72.3%. As for `N#Cc1nc(-c2ccccc2)oc1N1CCC(CO)C1` (centres undefined), the figure is 107%; as for `O=C(CSc1nc2ccccc2c(=O)n1-c1ccc(S(=O)(=O)Nc2ccc(Cl)nn2)cc1)Nc1ccc(S(=O)(=O)Nc2ccc(Cl)nn2)cc1`, 96.4%; as for `CNC(=O)c1cc(N2CCc3cc(NC(=O)Nc4ccc(Cl)c(Cl)c4)ccc32)ccn1`, 124%.

Turning to `O=C(Cn1cc(CN2C(=O)c3ccc([N+](=O)[O-])cc3C2=O)nn1)Nc1ccccc1Br`, the growth was 101%. As for `O=S(=O)(Nc1ccc(-n2cnc3cc(-c4ccc(O)cc4)ccc32)cc1)C1CC1`, the figure is 56.9%; as for `Cc1ccc(/C=C/CC(=O)Nc2ccc(C(=O)Nc3ccc(F)cc3N)cc2)cn1`, 8.39% (active); as for `CC1=NC2=NC(=O)/C(=C3/N=C(C)C=C(c4ccccc4)N3N)NN2C(c2ccccc2)=C1`, 113%.

On to `CN1CCN(c2nc(-c3csc(-c4ccncc4)n3)cc3ccccc23)CC1`, for which the growth was 32.2%. As for `COc1cccc(N2CCN(C3=C(Cl)C(=O)c4ncccc4C3=O)CC2)c1`, the growth was 9.82% (active). On to `COc1cc(/C=C/C(=O)c2ccc(Cl)cc2)ccc1Oc1nc(NCCO)nc(N2CCOCC2)n1`, for which the growth is 93.7%. Take `N#Cc1cnc2ccc(-c3cnc4[nH]ncc4c3)cc2c1N1CCc2cc(F)c(Cl)cc21`: the growth was 1.45% (active). For the compound `CCN1C(=S)N(CC)C2C1N=C(SC)N2/N=C/C=C/c1ccccc1[N+](=O)[O-]` (centres undefined), the growth is 84.3%. For `COc1ccc(C(=O)/C=C/c2ccc(OCc3ccc(Cl)cc3)c(OC)c2)cc1OC` the value was 4.56% (active); for `CCOC(=O)c1sc(NCC(=O)Nc2cccc([N+](=O)[O-])c2)c(C(=O)OCC)c1C`, 0.979% (active).

Turning to `COc1ccc2sc(NC(=O)CCCCCCNC(=O)C(O)(O)C(F)(F)F)nc2c1`, the growth was 11.8%. As for `O=C(Nc1cccc(-c2nc(-c3ccc(NC(=O)c4cccnc4)cc3Cl)no2)c1)Nc1ccc(NC(=O)C2CC2)c(C(F)(F)F)c1`, the figure is -41.5% (active); as for `CN(C)CCn1c2ccc(N)cc2c2nc3ccccc3nc21`, 12%. For `Nc1n[nH]c2cccc(C#Cc3cccc(NC(=O)c4cccc(OC(F)(F)F)c4)c3)c12` the value was 17.7%; for `CS(=O)(=O)c1ccc(-n2cc(/C=N/O)c(-c3ccccc3)n2)cc1`, -45.8% (active). For `C=C(C)C(=O)O[C@H]1C[C@@]2(C)OC(=CC2=O)[C@H](C)[C@H](O)[C@H]2OC(=O)C(=C)[C@@H]21` the value was 14.3%; for `CC(=O)C1=C(C)NC(NNC(N)=S)=NC1c1ccccc1` (centres undefined), 148%.
